Laboratory results reported in PubChem BioAssay (NCI).
This is part of a sample that, as a whole, favours compounds with a hit. Of some 83,000 tested, about 20% had one in any assay.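 For each line, cells grew in 96-well plates with the test compound present at a single concentration for 48 hours.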 A number with no mark means an inactive call. Active and inactive are the calls of the source. Rule for the calls: active = growth percent below 10; inactive = the rest.

These compounds were tested on HCT-116 colon (assay: NCI-60 one-dose screen, 48 h (100 = growth as untreated, 0 = no growth, -100 = all killed)). Conditions: 10 µM unless noted.

Row | Structure (SMILES) | growth
1 | CC(C)=CCC[C@@H](C)[C@H]1CC[C@@]2(C)C3=C(CC[C@]12C)[C@@]1(C)CC[C@H](O)C(C)(C)[C@@H]1CC3 | 108%
2 | CCN(CC)CCN1CNC(=S)NC1 | 103%
3 | OC(CCN1CCCCC1)(c1ccccc1)c1ccccc1 | 102%
4 | C#CC(O)c1ccccc1 (centres undefined) | 102%
5 | CCNc1ncnc2[nH]ncc12 | 105%
6 | Nc1ccc(F)c(Cl)c1F | 94.9%
7 | Clc1ccc(-c2noc(/C=C\c3ccccc3)n2)cc1 | 102%
8 | COC1OC(COC(C)=O)C(OC(C)=O)C(OC(C)=O)C1OC(C)=O (centres undefined) | 87.4%
9 | Cc1c(Cl)cccc1N=C=S | 95.2%
10 | CCOc1ccc2c(c1)c(C)cc(C)[n+]2CC | 54.5%
11 | Cc1cccnc1NC1OC(=O)c2ccccc21 (centres undefined) | 90.8%
12 | NS(=O)(=O)c1cc(=O)[nH]c(=O)[nH]1 | 105%
13 | COc1ccc2c(ccc[n+]2C)c1 | 99.8%
14 | CN1CCCN(C(c2ccccc2)c2ccc(Cl)cc2)CC1 (centres undefined) | 96.9%
15 | Clc1cccc(Cl)c1C1CSc2ccccc2N=C1c1ccccc1 (centres undefined) | 19.3%
16 | O=C(O)CSCC(=O)Nc1cc(C(F)(F)F)ccc1Cl | 107%
17 | CC(=O)O[C@H]1CC[C@]2(C)C3=C(C(=O)C[C@H]2C1(C)C)[C@]1(C)CC[C@H]([C@H](C)CCC(=O)O)[C@@]1(C)CC3=O | 99.2%
18 | C=COC(=O)C(C)(C)C | 109%
19 | COc1cc(-c2ccc(NC(=O)CC(C)=O)c(OC)c2)ccc1NC(=O)CC(C)=O | 105%

Row | Structure (SMILES) | growth
20 | CCCCCCCCCCCCCCCCCC(=O)NCCNC(=O)CCCCCCCCCCCCCCCCC | 70.2%
21 | CCOc1ccc(C(=O)O)cc1 | 99%
22 | CCNCC(C)(C)O | 101%
23 | Cc1ccc(S(=O)(=O)NC(=O)NCCSSCCNC(=O)NS(=O)(=O)c2ccc(C)cc2)cc1 | 113%
24 | O=C(O)Cc1ccc(Cl)cc1 | 77.4%
25 | ClCC(Cl)[C@@H]1CC2C=CC1C2 (some centres undefined) | 98.4%
26 | CCOC(OCC)C(=O)c1ccccc1 | 108%
27 | O=C(CCl)Nc1ccccc1SCc1cc(Cl)cc2c1OCOC2 | 78.9%
28 | COc1cccc(C(=O)NNC(=O)c2cccc3ccccc23)c1 | 108%
29 | CC(C)N(CCCC#N)C(C)C | 98.8%
30 | O=C(c1cccc(C(=O)c2ccc3c4c(cccc24)C(=O)N(c2ccccc2)C3=O)c1)c1ccc2c3c(cccc13)C(=O)N(c1ccccc1)C2=O | 93.9%
31 | CC(c1ccccc1)N1C(=O)CSC1=S (centres undefined) | 5.85% (active)
32 | O=C(OCc1ccccc1)n1nnc2ccccc21 | 98.1%
33 | Nc1ncc([N+](=O)[O-])cn1 | 106%
34 | O=C(O)C1CSC(c2ccccc2)N1 (centres undefined) | 101%
35 | Cc1ccc(O)c(N)c1 | 111%
36 | CN(C)c1ccc(O)c2c1CC1CC3C(N(C)C)C(=O)C(C(N)=O)=C(O)C3(O)C(=O)C1=C2O (centres undefined) | 34.1%
37 | Nc1c(O)c(S(=O)(=O)O)c(O)c2c1C(=O)c1ccccc1C2=O | 7.87% (active)

Each compound was assayed on HCC-2998 colon in the same assay as above. Conditions: 10 µM unless noted.

Row | Structure (SMILES) | growth [%]
38 | CC(C)=CCC[C@@H](C)[C@H]1CC[C@@]2(C)C3=C(CC[C@]12C)[C@@]1(C)CC[C@H](O)C(C)(C)[C@@H]1CC3 | 101
39 | CCN(CC)CCN1CNC(=S)NC1 | 109
40 | OC(CCN1CCCCC1)(c1ccccc1)c1ccccc1 | 99.1
41 | C#CC(O)c1ccccc1 (centres undefined) | 125
42 | CCNc1ncnc2[nH]ncc12 | 106
43 | Nc1ccc(F)c(Cl)c1F | 100
44 | Clc1ccc(-c2noc(/C=C\c3ccccc3)n2)cc1 | 95.2
45 | COC1OC(COC(C)=O)C(OC(C)=O)C(OC(C)=O)C1OC(C)=O (centres undefined) | 101
46 | Cc1c(Cl)cccc1N=C=S | 92.9
47 | CCOc1ccc2c(c1)c(C)cc(C)[n+]2CC | 82.9
48 | Cc1cccnc1NC1OC(=O)c2ccccc21 (centres undefined) | 106
49 | NS(=O)(=O)c1cc(=O)[nH]c(=O)[nH]1 | 121
50 | COc1ccc2c(ccc[n+]2C)c1 | 104
51 | CN1CCCN(C(c2ccccc2)c2ccc(Cl)cc2)CC1 (centres undefined) | 98.9
52 | Clc1cccc(Cl)c1C1CSc2ccccc2N=C1c1ccccc1 (centres undefined) | 95.4
53 | O=C(O)CSCC(=O)Nc1cc(C(F)(F)F)ccc1Cl | 118
54 | CC(=O)O[C@H]1CC[C@]2(C)C3=C(C(=O)C[C@H]2C1(C)C)[C@]1(C)CC[C@H]([C@H](C)CCC(=O)O)[C@@]1(C)CC3=O | 102
55 | C=COC(=O)C(C)(C)C | 94.1
56 | COc1cc(-c2ccc(NC(=O)CC(C)=O)c(OC)c2)ccc1NC(=O)CC(C)=O | 100

Row | Structure (SMILES) | growth [%]
57 | CCCCCCCCCCCCCCCCCC(=O)NCCNC(=O)CCCCCCCCCCCCCCCCC | 82.1
58 | CCOc1ccc(C(=O)O)cc1 | 104
59 | CCNCC(C)(C)O | 109
60 | Cc1ccc(S(=O)(=O)NC(=O)NCCSSCCNC(=O)NS(=O)(=O)c2ccc(C)cc2)cc1 | 108
61 | O=C(O)Cc1ccc(Cl)cc1 | 108
62 | ClCC(Cl)[C@@H]1CC2C=CC1C2 (some centres undefined) | 118
63 | CCOC(OCC)C(=O)c1ccccc1 | 112
64 | O=C(CCl)Nc1ccccc1SCc1cc(Cl)cc2c1OCOC2 | 99.1
65 | COc1cccc(C(=O)NNC(=O)c2cccc3ccccc23)c1 | 102
66 | CC(C)N(CCCC#N)C(C)C | 106
67 | O=C(c1cccc(C(=O)c2ccc3c4c(cccc24)C(=O)N(c2ccccc2)C3=O)c1)c1ccc2c3c(cccc13)C(=O)N(c1ccccc1)C2=O | 114
68 | CC(c1ccccc1)N1C(=O)CSC1=S (centres undefined) | 53.2
69 | O=C(OCc1ccccc1)n1nnc2ccccc21 | 103
70 | Nc1ncc([N+](=O)[O-])cn1 | 107
71 | O=C(O)C1CSC(c2ccccc2)N1 (centres undefined) | 103
72 | Cc1ccc(O)c(N)c1 | 110
73 | CN(C)c1ccc(O)c2c1CC1CC3C(N(C)C)C(=O)C(C(N)=O)=C(O)C3(O)C(=O)C1=C2O (centres undefined) | 49.7
74 | Nc1c(O)c(S(=O)(=O)O)c(O)c2c1C(=O)c1ccccc1C2=O | 31.8
